TIM10 inh: inhibits growth of TIM10 yeast strain; S. cerevisiae TIM10 strain growth, BacTiter-Glo luminescence, 24 h; inhibition, % at 10 µM; 330,000 tested, 1.4% active; AID 463195;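 active = inhibition of 40% or more at the single tested concentration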;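 also: wild-type TIM10 isogenic control strain grown at permissive 25 °C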
tim10-1 inh: growth inhibitors of tim10-1 mutant yeast | S. cerevisiae tim10-1 ts strain growth, BacTiter-Glo, 24 h | inhibition, % at 20 µM | 330,000 tested, 2.2% active | AID 463190;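 active = inhibition of at least 40%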;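 also: mutant grown at 25 °C; 0% = DMSO wells with yeast and 100% = wells holding no yeast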
PfHsp90 yeast 2: growth inhibition of yeast expressing Plasmodium Hsp90; S. cerevisiae expressing PfHsp90, BacTiter-Glo ATP, 48 h; yeast lacking PDR1 and PDR3 efflux regulators; inhibition, % at 9.4 µM; 310,000 tested, 0.32% active;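 active = every replicate shows inhibition above about 80%, whatever the replicate mean, limit read from the data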;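 also: 0% = DMSO neutral controls and 100% = 20 µM radicicol positive controls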
tim23-1 inh: inhibits growth of tim23-1 mutant yeast | 330,000 tested, 1.3% active | AID 463212 | inhibition, % at 20 µM | S. cerevisiae tim23-1 growth, BacTiter-Glo luminescence, 24 h;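 active = growth inhibition of the mutant yeast at or above 50%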;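 also: temperature-sensitive mutant grown at 25 °C; plate controls were DMSO-treated mutant yeast for no effect and medium wells lacking yeast for full effect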
V-ATPase pH: alters yeast V-ATPase proton transport; S. cerevisiae, pHLuorin cytosolic pH fluorescence; 350,000 tested, 0.37% active; AID 504577; response, % at 10 µM; in the data active = response mostly above about 7.3%, no sharp cut-off; inactive = mostly below about 5.4%; also: actives read high
tim10-1 confirm: tim10-1 yeast growth inhibition, confirmed | shares compounds with tim10-1 inh | 7,400 tested, 56% active | inhibition, % at 20 µM | AID 463213 | S. cerevisiae tim10-1 ts strain growth, BacTiter-Glo, 24 h;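 active = inhibition of yeast growth at or above a set limit in either of two repeat tests at 20 µM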;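 also: tim10-1 mutant grown at permissive 25 °C to find synthetic lethal compounds; 0% = DMSO yeast wells and 100% = medium wells without yeast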
tim10 confirm: TIM10 yeast growth inhibition, confirmed. S. cerevisiae tim10 strain growth, BacTiter-Glo luminescence, 24 h. 4,600 tested, 63% active. shares compounds with TIM10 inh. inhibition, % at 10 µM. AID 463215;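 active = inhibition of yeast growth at or above a set limit in either of two replicates at 10 µM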;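 also: this counterscreen used the strain with wild-type TIM10; 0% = yeast with DMSO and 100% = medium wells lacking yeast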
tim23-1 conf: confirmation of tim23-1 mutant yeast growth inhibitors | inhibition, % at 20 µM | AID 463218 | shares compounds with tim23-1 inh | S. cerevisiae tim23-1 growth, BacTiter-Glo luminescence, 24 h | 4,400 tested, 83% active;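 active = inhibition above about 39% in either of two replicate wells at 20 µM, limit read from the data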;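 also: temperature-sensitive tim23-1 mutant grown at 25 °C; 0% = DMSO wells with yeast and 100% = medium wells without yeast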
* = called active by the depositor; x = not tested or not shown. This is a sample that favours compounds with a hit; in the whole collection about 3.7% have one here.

SMILES	TIM10 inh	tim10-1 inh	PfHsp90 yeast 2	tim23-1 inh	V-ATPase pH	tim10-1 confirm	tim10 confirm	tim23-1 conf
CCOC(=O)c1sc(=NC(=O)c2c(F)cccc2F)n(C)c1C	47.1*	43.0*	24.1	56.0*	2.1	-20.4	45.9*	76.2*
NS(=O)(=O)c1cnccc1Oc1cccc(Cl)c1	17.7	12.3	5.5	7.0	4.5	x	x	x
CCCNC(=O)c1nnsc1S(=O)(=O)c1ccc(Cl)cc1	75.8*	75.0*	104.7*	63.8*	-6.6	66.2*	70.0*	63.0*
COCCOC(=O)/C(=C/c1ccc(OC(=O)c2ccccc2)cc1)C(C)=O	79.5*	73.1*	108.2*	89.8*	3.8	64.6*	3.0	87.8*
CC(C)Cn1c(-c2csc3ccccc23)n[nH]c1=S	34.6	38.1	-6.0	35.0	2.6	x	x	x
O=C1/C(=C\c2ccccc2)SC(=S)N1CCC(=O)N1CCCCC1CCO (configuration not stated)	25.9	32.4	-29.0	46.0	1.9	x	x	x
CC1CCN(c2cc(N)c(Cl)cc2[N+](=O)[O-])CC1	41.4*	52.0*	2.8	71.6*	1.0	37.1*	-12.3	65.2*
O=C(Nc1ccccc1-c1ccccc1)c1ccc(=O)[nH]n1	3.5	10.7	9.0	21.8	-1.0	x	x	x
CCCOc1ccccc1/C=C(\C#N)C(=O)Nc1cccc(C)n1	37.2	49.2*	-12.5	56.5*	-4.2	45.1*	x	57.2*
O=C(c1ccccc1)C(CN1CCCCC1)c1ccccc1 (configuration not stated)	x	x	-37.3	x	-4.2	x	x	x
N#Cc1ccsc1NC(=O)CSc1nnc(NC2CC2)s1	x	x	x	x	-1.3	x	x	x
O=C(O)Cc1cn(-c2ccccc2)nc1-c1ccc(Cl)cc1	0.2	10.2	21.3	14.2	-0.4	x	x	x
N#C/C(=C\c1ccccc1C(F)(F)F)C(=O)Nc1ccccc1	73.0*	57.1*	1.3	51.7*	-1.6	58.0*	61.3*	62.8*
Cc1ccc(/C(N)=N/OC(=O)N2c3ccccc3Sc3ccccc32)cc1	86.2*	63.0*	4.5	68.5*	-0.3	49.6*	80.2*	46.2*
CCn1c(/C=C/c2cc(Br)ccc2O)nc2ccccc2c1=O	58.3*	67.0*	-17.6	62.8*	1.7	68.6*	59.0*	75.0*
Cc1ccc(NC(=O)c2cnccn2)cc1S(=O)(=O)N1CCCCCC1	3.9	14.6	-1.1	34.8	-1.4	x	x	x
COc1ccc(NC(=O)C2(S(=O)(=O)c3ccc(C)cc3)CC2)cc1	24.3	18.4	-79.6	8.9	-2.3	x	x	x
Cc1cccc(-n2c(-c3csc4ccccc34)n[nH]c2=S)c1	37.7	45.1*	-19.5	50.6*	2.9	29.6	x	42.9*
CC(C)OCCCNC(=O)c1c(N)n(/N=C/c2cccs2)c2nc3ccccc3nc12	3.4	9.4	-10.6	11.3	-3.3	x	x	x
COc1ccccc1C/C(N)=N/OC(=O)c1cccc([N+](=O)[O-])c1C	83.4*	46.2*	-4.1	77.8*	-4.4	32.6*	-31.7	73.8*
COC1c2ccccc2C(=O)N1Cc1ccc(F)cc1 (configuration not stated)	-3.9	4.5	12.6	-3.1	-0.5	x	x	x
CCc1ccccc1NC(=O)CC1CS(=O)(=O)CC1CC(=O)Nc1ccccc1CC (configuration not stated)	6.2	10.9	11.4	-0.9	-3.1	x	x	x
CC(=O)Nc1ccc(NC(=O)CSc2nnnn2-c2ccc(F)cc2)cc1	-7.0	16.7	15.0	16.0	0.0	x	x	x
CC1=CC(C)(C)N2C(=O)C(=O)c3cc(OC(=O)c4ccco4)cc1c32	34.5	51.2*	15.0	68.5*	-0.2	36.2*	x	1.2
O=C(CSC(=S)N1CCCC1)c1cc(Br)cc(Br)c1O	56.7*	58.0*	x	51.8*	x	46.2*	48.1*	65.9*
SMILES	TIM10 inh	tim10-1 inh	PfHsp90 yeast 2	tim23-1 inh	V-ATPase pH	tim10-1 confirm	tim10 confirm	tim23-1 conf
Cc1ccc(C(=O)/C=C/c2c[nH]c3ccccc23)cc1	35.6	44.4*	-29.1	80.4*	1.9	22.9	x	44.5*
Cc1nnc(SCC(=O)NCC2CCCO2)n1Cc1ccccc1 (configuration not stated)	-4.5	13.5	-14.4	7.6	-6.0	x	x	x
O=C1Nc2ccccc2/C1=C/c1ccc([N+](=O)[O-])cc1	80.8*	55.9*	-18.3	74.4*	2.9	61.7*	80.8*	59.4*
CN(/N=C/c1ccc(O)cc1O)c1ncc(C(F)(F)F)cc1Cl	11.4	45.3*	-43.4	61.7*	18.9	25.0	x	56.4*
COC(=O)c1ccc(N2C(=O)CC(SCC(=O)Nc3ccc(OC)cc3)C2=O)cc1 (configuration not stated)	13.1	21.0	2.1	27.6	0.9	x	x	x
Cc1cccc(C)c1NS(=O)(=O)c1cc2c3c(c1)CCN3C(=O)CC2	5.7	-15.8	-4.1	-11.5	1.2	x	x	x
NCCCNc1ccc([N+](=O)[O-])cc1C(F)(F)F	3.0	11.0	9.7	-9.3	-0.6	x	x	x
CN1CCC(NC(=O)NC2CCCCC2)CC1	3.9	4.7	-8.7	0.3	-5.6	x	x	x
CCOC(=O)C1CCN(c2cc3c(cc2NC(=O)c2ccccc2F)n(C)c(=O)n3C)CC1	-12.1	9.0	-30.9	14.8	-4.7	x	x	x
CC1=NNC(=O)/C1=C\c1cn(-c2ccccc2)nc1-c1ccc(Cl)cc1	89.4*	82.5*	-0.5	89.0*	4.9	71.0*	88.5*	67.5*
N#Cc1nc(-c2cccs2)oc1NCc1ccccc1	17.3	28.9	x	42.3	0.3	x	x	x
CCOC(=O)N/N=C\c1ccc([N+](=O)[O-])s1	32.4	53.4*	17.2	87.5*	0.3	38.3*	x	66.2*
C[C@@H]1CN([C@H](C)CO)C(=O)CCCn2nncc2CO[C@@H]1CN(C)S(=O)(=O)c1cccc(F)c1	x	x	x	x	1.1	x	x	x
Cc1ccc(N2C(=O)CSC23C(=O)Nc2ccccc23)cc1 (configuration not stated)	8.8	13.8	14.9	1.1	-1.6	x	x	x
O=C1N2c3ccccc3CCc3cccc(c32)C1(O)C(F)(F)F (configuration not stated)	29.6	47.2*	-2.0	50.5*	0.8	43.5*	x	54.8*
COc1ccc(NS(=O)(=O)c2cccc(C(=O)N3CCCC3)c2)cc1	-1.4	6.4	x	-9.4	-0.7	x	x	x
CCOc1ccc2c(c1)-c1c(ssc1=S)C(C)(C)N2	37.2	47.8*	-5.2	52.1*	0.3	40.5*	x	55.8*
O=C1C(c2ccccc2)=[N+]([O-])c2ccccc21	54.8*	57.6*	12.2	61.4*	-0.5	47.5*	52.7*	-59.0
